# Screens (PubChem)
# In the library only some 3.3% were active in any assay of this set; here they are far more common.
# esBAF inh: Bmi1 luciferase reporter increase in mESCs, primary screen, esBAF inhibitor project, mouse ES cells, Bmi1 luciferase knock-in, single point. 24 h; 100% = twice the neutral-well signal. reporter increase, % at 12.5 µM. 350,000 tested, 2% active. AID 602393, 2012; in the data active = activation above about 40%; inconclusive = no clear call, values can overlap the other calls;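 also: 0% = median of the plate's neutral control wells and 100% = double that signal; a rise in the Bmi1 reporter signal indicates esBAF inhibition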
# 697 NFkB inh: inhibitors of PMA/ionomycin-induced NF-kB reporter, 697 cells, primary screen, B-cell NF-kB inhibitor project, cell-based, luminescence, uHTS | 330,000 tested, 0.33% active | AID 435022, 2010 | inhibition, % at 4 µM | 697 B-cell NF-kB luciferase reporter, 16 h; in the data active = inhibition above about 35%
# Jurkat NFkB inh: inhibitors of induced NF-kB luciferase reporter, primary screen, TCR NF-kB activation inhibitor project, cell-based, luminescence, uHTS. inhibition, % at 4 µM. AID 435003, 2010. 330,000 tested, 0.53% active. Jurkat, PMA/ionomycin-induced NF-kB luciferase reporter; in the data active = inhibition above about 50%
# SMARCA2 act: SMARCA2 (BRM) function activators, primary screen, cell-based, luminescence, high throughput | activation, % at 9.1 µM | MG213 cells, MMTV-luciferase reporter, dexamethasone, overnight | 370,000 tested, 1% active; in the data active = activation above about 7.8%;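 also: 0% = vehicle wells and 100% = reference activator wells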
# Gli-Sufu block: Gli-Sufu pathway antagonists, primary screen, luciferase luminescence, Sufu-KO-LIGHT cells, uHTS | Sufu-KO-LIGHT fibroblasts, Gli luciferase reporter luminescence | inhibition, % at 5 µM | 340,000 tested, 0.74% active | AID 588413, 2011;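 active = inhibition above about 55%, limit read from the data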;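 also: 0% = DMSO-treated cells and 100% = wells with medium but no cells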
# SMARCA2 act conf: SMARCA2 (BRM) function activators, confirmation, cell-based, luminescence, triplicate | 3,500 tested, 30% active | AID 652260, 2013 | shares compounds with SMARCA2 act | activation, % at 9.1 µM | MG213 cells, MMTV-luciferase with dexamethasone, overnight; MG213 cells expressing E1A, Rb sequestered; DMSO wells 0%, reference activator 100%;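 active = activation above its plate's cutoff, the mean activation of tested wells plus 3 SD, cut at about 7.9% in these data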
# VP16 Luc act: GAL4-VP16 luciferase reporter activation, counter-screen for SMARCA2 (BRM) activator project, cell-based, pG5luc, luminescence, high throughput; shares compounds with SMARCA2 act; activation, % at 9.1 µM; HEK293 GAL4-VP16 pG5luc reporter; scaled: DMSO wells 0%, SAHA wells 100%; AID 686939, 2013; 3,500 tested, 41% active;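 active = activation above the solvent-only control well mean plus 3 SD, averaged across control plates, cut at about 5.2% in these data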
# Starred values were filed as active, the others as inactive; ? = inconclusive; . = no result shown.
SMILES,esBAF inh,697 NFkB inh,Jurkat NFkB inh,SMARCA2 act,Gli-Sufu block,SMARCA2 act conf,VP16 Luc act
C[C@H](CO)N1C[C@H](C)[C@H](CN(C)C(=O)Cc2ccccc2)OCCCC[C@H](C)Oc2ccc(NC(=O)Nc3ccccc3)cc2C1=O,7,.,.,.,.,.,.
O=C1C2C3CCC(O3)C2C(=O)N1c1nccs1 (configuration not stated),-3,.,.,9.5*,2,0,0
Cc1cc(C)c2c(N)c(C(=O)Nc3ccc([N+](=O)[O-])cc3)sc2n1,?,-100,-92,8.5*,-74,5,10*
O=C(CSc1nnc2ccccn12)Nc1ncc(Cl)cc1Cl,?,-18,-27,9.5*,-26,8.4*,3
CC(C)(C)C(=O)Nc1ccnn1C1CCN(C(=O)c2ccc(Cl)cc2F)CC1,2,-30,0,14*,-3,-1,2
Cc1ccc(S(=O)(=O)/N=C(/NNC(=O)c2cccc(Cl)c2)c2ccccc2)cc1,8,-104,-105,5,-54,.,.
O=C(NCCCN1CCCC1)c1ccc(CS(=O)(=O)c2ccc(Br)cc2)o1,1,-6,-1,9.5*,1,-1,1
O=C(NN/C(=N/S(=O)(=O)c1ccc(Cl)cc1)c1ccccc1)c1cccc(Cl)c1,36,-142,-113,10.0*,-105,10*,12*
COc1ccccc1C(=O)Nc1ccc2c(c1)C(=O)N(C)C[C@H](OC)[C@H](C)CN(C(C)=O)[C@@H](C)CO2,7,.,.,.,.,.,.
CCCCn1c(=N)n(CC(=O)c2ccc(OC)cc2)c2ccccc21,.,-5,36,9.4*,.,20*,-2
COc1ccc(C[C@H](C)NC[C@@H](O)c2ccc(O)c(NC=O)c2)cc1,2,-9,-8,14*,5,12*,15*
COc1ccc(NC(=O)N(C)C[C@H]2Oc3c(NC(=O)Nc4cccc5ccccc45)cccc3C(=O)N([C@H](C)CO)C[C@H]2C)cc1,1,.,.,.,.,.,.
COc1ccc2oc(C(=O)OCC(=O)N3CCC(C)CC3)c(C)c2c1,-11,28,9,-2,-2,.,.
CCNC(=O)[C@@H]1[C@@H](CO)[C@@H]2Cn3c(cccc3=O)[C@@H]2N1C(=O)C1CCCC1,3,.,.,.,.,.,.
C[C@@H]1CN([C@H](C)CO)C(=O)Cc2cc(NC(=O)Nc3ccc4c(c3)OCO4)ccc2O[C@@H]1CN(C)Cc1ccc(Oc2ccccc2)cc1,-5,.,.,.,.,.,.
NNC(=O)c1ccc(Cn2cc(Br)cn2)o1,.,10,7,8.1*,-4,-1,1
Cc1ccc(-c2nc(NCCN(C)C)c3ccccc3n2)cc1,3,-8,-13,13*,22,15*,2
C[C@H](CO)N1C[C@H](C)[C@@H](CN(C)S(C)(=O)=O)Oc2ccc(NC(=O)CCCCCC(=O)Nc3ccccc3N)cc2CC1=O,1,.,.,.,.,.,.
CCCNC(=O)N[C@@H]1CC[C@H](CCn2cc(C3CCCCC3)nn2)O[C@H]1CO,-3,.,.,.,.,.,.
COc1ccccc1N/C(=N/S(=O)(=O)c1ccc(Cl)cc1)c1ccccc1,-7,12,0,-1,7,.,.
COc1ccc2nc(-n3c(O)c(C4=c5ccccc5=NC4=O)[nH]c3=S)sc2c1,.,.,.,-1,-1,.,.
CC(C)Oc1ccc(C(=O)OCC(=O)c2ccc[nH]2)cc1,65*,-27,4,12*,-7,9.4*,7.3*
COc1ccc(CNS(=O)(=O)CC2NCc3cc(OC)ccc32)cc1 (configuration not stated),.,.,.,10.0*,.,2,0
Cc1ccc(OCC(=O)NCCO)cc1C,5,22,-4,10*,-3,1,5
c1ccc(CN=C2NN=C(c3cc4ccccc4o3)CS2)cc1,.,-4,2,0,17,.,.
SMILES,esBAF inh,697 NFkB inh,Jurkat NFkB inh,SMARCA2 act,Gli-Sufu block,SMARCA2 act conf,VP16 Luc act
CO[C@H]1CN(C)C(=O)c2cc(NC(=O)Nc3cc(F)ccc3F)ccc2OC[C@@H](C)NC[C@@H]1C,0,.,.,.,.,.,.
COc1ccc(-c2csc(NCc3ccco3)n2)cc1,25,-13,-37,9.2*,-33,9.5*,13*
O=C1c2cccc3cccc(c23)C(=O)N1CCN1CCN(CC(O)COCc2ccc(Cl)cc2)CC1 (configuration not stated),.,-25,11,8.7*,29,8.5*,5.4*
CCCNC(=O)N[C@H]1C=C[C@@H](CC(=O)NCCc2ccccc2)O[C@H]1CO,-7,.,.,.,.,.,.
C=CCC(NCc1ccco1)c1ccc(OC)c(OC)c1 (configuration not stated),0,-6,-1,9.9*,1,-3,1
C[C@@H](NC(=O)/C(C#N)=C/c1ccc(O)c(O)c1)c1ccccc1,-3,-76,24,-5,4,.,.
C[C@@H]1CN([C@H](C)CO)C(=O)c2cc(NC(=O)NC3CCCCC3)ccc2O[C@H]1CN(C)S(=O)(=O)c1cn(C)cn1,2,.,.,.,.,.,.
CCCC#Cc1ccc2c(c1)O[C@H](CN(C)C(C)=O)[C@H](C)CN([C@@H](C)CO)S2(=O)=O,-4,.,.,.,.,.,.
O=C(NCc1cccs1)c1noc2c1CCCC2,21,-3,1,2,-20,.,.
COc1ccc(-c2ccc3c(N)c(C(=O)c4cccc(OC)c4)sc3n2)cc1,2,-71,-26,-3,3,.,.
Cc1sc(=NC(=O)c2ccco2)n(C)c1-c1ccc(F)cc1,.,-84,-85,8.8*,10,14*,12*
N/C(=N\OC(=O)c1cccc(Br)c1)c1ccncc1,0,-43,-19,8.0*,-25,7,7.4*
Cc1cccn2cc(-c3c[nH]c4ccccc34)nc12,81*,5,-13,17*,2,6,10*
CC(C)COc1ccc(-c2nnn(CC(=O)N3CCCC3)n2)cc1,?,14,-14,9.9*,-26,6,8.2*
O=C1N=c2ccccc2=C1c1sc(=S)n(NC(=O)c2ccccc2)c1O,.,14,6,0,-14,.,.
Nc1ccc(S(=O)(=O)NC2(C(F)(F)F)NC(=O)N(Cc3ccccc3)C2=O)cc1 (configuration not stated),0,19,3,8.0*,-15,-5,0
O=C(c1cc2cc(F)ccc2[nH]1)N1CCc2ccccc21,63*,-121,-87,10*,-88,8,9.3*
O=C(COC(=O)c1ccccc1C(=O)c1ccc(Cl)c([N+](=O)[O-])c1)NC1CCCCCC1,-86,14,20,9.4*,-3,-13,-1
COc1ccc(C2=Nn3c(nnc3C3CCCCC3)SC2)cc1OC,-6,0,16,14*,14,14*,7.3*
CC1(NC(=S)Nc2ccc3ccccc3c2)CCS(=O)(=O)C1 (configuration not stated),.,-3,1,-2,-1,.,.
